SARS PLpro yeast – inhibitors of SARS-CoV papain-like protease in yeast; S. cerevisiae expressing SARS-CoV PLpro, growth rescue; Potency, µM (doses to about 32.9 µM), actives largely listed as activators; 0.19% of 330,000 active; AID 485353; further: nearly all actives have a fitted effect of over 55% in size
Shiga toxin inh – Shiga toxin inhibition. Vero cells, Shiga toxin protein synthesis inhibition reporter. inhibition, % at 38.7 µM. 9.2% of 290,000 active. AID 2315; in the data active means inhibition mostly above about 28%, no sharp cut-off; inactive means mostly below about 43%
Pf growth 48h – inhibits P. falciparum growth in the first generation, 48 h; 5.9% of 310,000 active; Potency, µM (doses to about 28.7 µM), hits mostly inhibitors; AID 504832; P. falciparum luciferase growth in erythrocytes, 48 h; active means well fitted inhibition curve with a large enough effect; inconclusive means small, poorly fitted or top-dose-only effect, or another doubt; inactive means no such curve, though single readings can be large or run the other way
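Compounds are pin-transferred into medium, infected erythrocytes (2% hematocrit, 0.1% parasitemia final) are added, and plates sit one parasite generation at 37 C in 5% CO2. Detection reagent is then added and luminescence measured.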
Pf growth 96h – P. falciparum growth inhibition at 96 hours. P. falciparum luciferase reporter growth, 96 h. Potency, µM (highest dose often 28.7 µM), most hits filed as inhibitors. 6.9% of 320,000 active. AID 504834; active means well fitted inhibition curve with a large enough effect; inconclusive means small, poorly fitted or top-dose-only effect, or another doubt; inactive means no such curve, though single readings can be large or run the other way
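Parasite growth measured via integrated firefly luciferase reporter in P. falciparum. Infected erythrocytes at 2% hematocrit, 0.05% parasitemia final were treated 96 hours at 37 C under 5% CO2, and luminescence was read.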
CHX counter – counter-screen for Shiga toxin inhibitors: cycloheximide protein synthesis inhibition; 12% of 300,000 active; max response, %; cell reporter, cycloheximide protein synthesis inhibition counterscreen; in the data active means max response mostly above about 13%, no sharp cut-off; inactive means mostly below about 14%; further: read at 38.3 µM for the half of the compounds with a filed dose
NS1 function inh – inhibitors of influenza NS1 protein function. Potency, µM (top dose mostly 46.1 µM). 0.4% of 270,000 active; further: actives are rising curves; nearly all actives have a fitted effect of over 50% in size
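Read-out: OD600 growth recovery of NS1-expressing budding yeast. Cells grown overnight at 30C in -URA glucose medium, washed, resuspended and diluted 1:100 in 2% galactose assay medium, pH 6.0. Same strain lacking NS1 served as positive control.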
A number is an active result; i = inactive; ? = inconclusive; nt = not tested or not shown; + = active, no number; [ ] = another dose, or the depositor's remark. Only some compounds are listed: those with a hit (about 21% of all), similar ones and a draw of the others. Unless noted, the call rests on the fitted dose curve.

SMILES	SARS PLpro yeast	Shiga toxin inh	Pf growth 48h	Pf growth 96h	CHX counter	NS1 function inh
CCOc1ccc(N2CC(C(=O)NCCc3ccc(F)cc3)CC2=O)cc1 (stereo not drawn)	i	i	i	i	i	i
CCC(CO)NC1=C([N+](=O)[O-])C(=O)CC(C)(C)C1 (stereo not drawn)	i	i	i	i	i	i
Cc1ccc(N2CN(Cc3cccnc3)CNC2=S)c(C)c1	i	i	i	i	i	i
CCS(=O)(=O)c1ncc(Cl)c(C(=O)Nc2ccc(C)cc2)n1	i	i	i	i	i	i
Cc1ccc[n+](CC(=O)Nc2ccc(N(C)C)cc2)c1	i	i	i	5.22µM	i	i
Cc1cc(C)c[n+](CC(=O)c2cc3ccccc3oc2=O)c1	i	i	i	i	i	i
CC(=O)C1=C(C)NC(C)=C(C(C)=O)C1c1ccc(-c2ccccc2Cl)o1	i	i	i	nt	i	i
Oc1ccc(-c2[nH]ncc2-c2ccc(Cl)cc2)c(O)c1	i	i	?	i	i	i
COC(=O)CCC(=O)OC1(C)C(=O)C=C2C=C(C3CC3)N(CCCCO)C=C2C1=O (stereo not drawn)	i	i	?	7.4µM	i	i
C[C@H]1CN([C@@H](C)CO)C(=O)Cc2cc(NC(=O)CCC(F)(F)F)ccc2O[C@H]1CN(C)S(=O)(=O)c1ccc(F)cc1	i	nt	nt	nt	nt	nt
O=C(Nc1ccc(Cl)cc1)c1ccc(OC2CSC2)cc1	i	i	i	?	18	nt
COC(=O)c1ccc(COc2ccc(C(C)(C)C)cc2)o1	i	145.5	i	?	90.1	i
Cc1ccc(NC(=O)N2C(=O)C3(OCCO3)c3ccccc32)cc1	i	92.9	i	6.57µM	43.5	i
CCc1ccc(NC(=O)N2CCC(c3ccccc3)C2)cc1 (stereo not drawn)	i	107.6	i	i	38.8	nt
O=C(N/N=C/c1ccc2c(c1)OCO2)c1ccc(Cl)cc1Cl	i	i	i	i	15.2	i
CCOC(=O)c1c(NC(=O)c2ccco2)sc2c1CCCC2	i	i	i	nt	i	i
CCOC(=O)N1CCN(C(=O)c2ccccc2NC(=O)COc2ccccc2)CC1	i	109	i	i	31	i
COC(OC)c1ccc(C#N)c(SCc2ccc(C)cc2)n1	i	i	i	?	i	i
O=C(N/N=C/c1cnc2ccccc2n1)c1cccc(F)c1	i	+	i	i	27.1	i
Nc1cc(C(=O)N/N=C/c2cccc([N+](=O)[O-])c2)n[nH]c1=O	i	i	i	i	i	i
CC1C/C(=N\NC(=O)c2ccc([N+](=O)[O-])cc2)CC(C)(C)C1 (stereo not drawn)	i	i	i	i	i	i
N#Cc1c(N)n(-c2ccc(C(=O)O)cc2)c2nc3ccccc3nc12	i	i	i	i	i	i
CCOCCc1nnc(NC(=O)Cc2c(F)cccc2Cl)s1	i	i	i	i	i	i
COc1ccc(C(=O)N[C@H](C(=O)Nc2ccc(OC)nc2)C(C)C)cc1	i	i	i	nt	15.1	i
O=C(N/N=C/c1ccccc1OC(=O)c1ccc2c(c1)OCO2)c1cccc(F)c1	i	64.0	i	i	i	i
SMILES	SARS PLpro yeast	Shiga toxin inh	Pf growth 48h	Pf growth 96h	CHX counter	NS1 function inh
O=C(Nc1ccc(Cl)cn1)C1CC1	i	i	i	i	i	nt
COc1ccnc(Nc2ccc(C)c(C)c2)c1C#N	i	i	i	i	i	i
Clc1cccc(/C=N/N2CCN(Cc3ccccc3)CC2)c1	i	i	i	i	20.8	i
COc1ccc(C(=O)NCc2ccc(-c3nc4ccccc4s3)cc2)cc1OC	i	i	i	nt	i	i
CCc1c(C(=O)N/N=C/c2ccc(C)o2)csc1C	i	i	?	?	18	i
COc1ccc(OC)c(NC(=O)Cn2nc(C)c3ccccc3c2=O)c1	i	i	i	?	i	i
CC1=C(C(=O)Nc2ccccn2)C(c2ccc3c(c2)OCO3)C2=C(CC(C)(C)CC2=O)N1 (stereo not drawn)	i	i	i	i	16	nt
COc1ccc(CCn2c(-c3ccco3)nc3nc4ccccc4nc32)cc1	i	43	?	i	i	?
CCOC(=O)C1CCN(C2=C(NS(=O)(=O)c3ccc(Br)cc3)C(=O)c3ccccc3C2=O)CC1	i	i	?	?	16	i
O=C(CN1CCOCC1)NCc1ccccc1	i	i	i	?	i	i
CCN(CC)S(=O)(=O)c1ccc(N2CCOCC2)c(NC(=O)CCOc2ccccc2)c1	i	i	9.28µM	?	i	i
CNC[C@@H](CC1CCCCC1)NC[C@H](CC(C)C)NCCc1cccc(C(F)(F)F)c1	i	i	?	1.9µM	i	?
Cc1c2n(c3ccccc13)CCN(C)C2	i	nt	i	i	nt	nt
O=C(Cc1cccc(C(F)(F)F)c1)NCC(=O)Nc1cc(Cl)ccc1Cl	i	i	i	i	i	i
COc1ccc(OCC(=O)Nc2cc(NC(=O)c3ccco3)ccc2OC)cc1	i	i	?	8.28µM	i	i
CCCOc1ccc(CSCCNC(=S)Nc2ccccc2)cc1	?	i	13µM	?	i	i
CCOCCn1ccc2c(OCC(=O)Nc3cc(OC)ccc3OC)cccc2c1=O	i	nt	?	?	nt	nt
COC(=O)C(C)(C)ONC(=O)Nc1ccccc1	i	i	i	i	i	i
CNC(=O)CN(c1ccc(Oc2ccccc2)cc1)S(=O)(=O)c1ccc(C)cc1	i	i	i	i	i	i
Cc1ccccc1CSc1ccc(-c2ccc3c(c2)OCO3)nn1	i	82.2	i	i	49.1	i
COc1c(C)cccc1C(=O)Nc1ccc(CN2CCCCC2)cc1	i	i	nt	?	37	i
COc1ccc(/C=N/NC(=O)c2ccoc2C)cc1OC	i	115.2	i	i	42.6	i
CCc1ccc(NC(=O)Nc2cccc(OC)c2)cc1	i	105.2	i	i	25.9	nt
O=c1cc2c(nn1Cc1c(Cl)cccc1Cl)-c1ccccc1CC2	i	i	nt	5.22µM	i	i
NC(=O)c1ccc(NCCc2ccccc2)c([N+](=O)[O-])c1	i	i	i	?	16	i
COC(=O)c1c(NC(=O)CN2C(=O)NC3(CCc4ccccc4C3)C2=O)sc2c1CCCCC2 (stereo not drawn)	i	i	i	i	i	i

Screening results (PubChem)
